DT40 TDP1 CPT = DT40-hTDP1 cell growth loss with CPT | chicken DT40 Tdp1-/-;hTDP1 cells + 20 nM CPT, ATP luminescence, 48 h | Potency, µM (titrated, usually from 46.2 µM), for the others: top-dose activity change, negative = growth inhibition, usual class: inhibitors | actives 12% (n = 420,000); also: potency is read from the fitted curve at half-maximal effect; nearly all actives have a fitted effect of over 55% in size
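Cell growth measured by CellTiter-Glo luminescence after a minimum 48 h, 37 C compound exposure with 20 nM CPT in Tdp1-knockout DT40 cells stably expressing hTDP1, seeded 400/well; qHTS titration format.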
IL-1B inflam inh = blocks inflammasome-driven IL-1 beta release. THP-1 LPS/ATP IL-1B secretion, AlphaLISA, 16 h; active compounds read low. activity change, % at 57.5 µM. actives 4.7% (n = 360,000). AID 743279; in the data active = activity change below about -50%; inconclusive = mostly about -30% to -49%
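THP-1 cells pretreated 1 hr with compounds (up to 57.5 uM final), then stimulated with LPS (250 ng/mL final) plus ATP (1.25 mM final); secreted IL-1B measured by AlphaLISA after 16 hr, decreased signal indicating inhibition.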
HT1080 IDH1KD tx = kills HT-1080 cells with IDH1 knockdown; HT-1080 IDH1 knockdown viability, ATP luminescence, 48 h; Potency, µM (top dose mostly 46.1 µM), inactives show top-dose activity, negative = toxicity, hits mostly cytotoxic; actives 2% (n = 360,000); AID 686971;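 also: potency is read from the fitted curve at half-maximal effect; 0% = DMSO wells and -100% = cell-free medium wells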
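Cytotoxicity counter-line: IDH1KD HT-1080, 48 h, CellTiter-Glo. Curves classed by r2, magnitude and activity.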
HT1080-NT tox = kills 2HG-producing HT-1080-NT fibrosarcoma cells; HT-1080-NT fibrosarcoma viability, CellTiter-Glo ATP luminescence, 48 h; Potency, µM (titrated, usually from 46.1 µM), without a hit: at the top dose activity, negative = less viability, actives largely listed as cytotoxic; actives 1.6% (n = 360,000);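 also: NT is the 2HG producing partner of a matched IDH1 knockdown line; potency is read from the fitted curve at half-maximal effect; 0% = DMSO-treated cells and -100% = media-only wells without cells; nearly all actives have a fitted effect of over 55% in size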
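HT-1080-NT fibrosarcoma cells (2HG-overproducing), 750 cells/well in RPMI with 5% FBS, dosed after 2 h and incubated 48 h at 37C. CellTiter-Glo luminescence normalized to DMSO and no-cell wells; concentration-response curves fitted and classed.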
DT40 TDP1 no CPT = qHTS for Inhibitors of human tyrosyl-DNA phosphodiesterase 1 (TDP1): qHTS in cells in absence of CPT | DT40 Tdp1-/- hTDP1 cells, no CPT, ATP luminescence, 48 h | Potency, µM (doses to about 46.2 µM), for inactives: top-dose activity change, negative = growth inhibition, hits mostly inhibitors | actives 15% (n = 420,000) | AID 686978, 2013; also: potency is read from the fitted curve at half-maximal effect; nearly all actives have a fitted effect of over 55% in size
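Growth of hTDP1-complemented DT40 Tdp1-knockout cells is measured by ATP luminescence after at least 48 hr compound exposure at 37 °C, with DMSO substituting for the 20 nM CPT used in the parallel screen.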
uPA surface inh = cell surface uPA generation inhibition | Potency, µM (top dose mostly 38.3 µM), without a hit: at the highest dose activity change, negative = inhibition, hits mostly inhibitors | actives 0.31% (n = 330,000) | cell surface uPA generation assay, qHTS; active = well fitted inhibition curve with a large enough effect; inconclusive = small, poorly fitted or top-dose-only effect; inactive = no such curve, though single readings can be large or run the other way; tested in mouse RAW 264.7 cells; also: potency is read from the fitted curve at half-maximal effect; nearly all actives have a fitted effect of over 55% in size
Starred values were filed as active, the others as inactive; ? = inconclusive; . = no result shown; [ ] = another dose, or the depositor's remark. Sampled rows, rich in hits. Any-hit rate of the full collection: about 19%. Unless noted, calls follow the shape of the dose curve; as a rule, active = well fitted curve in the direction sought with a large enough effect; inconclusive = small, poorly fitted or top-dose-only effect, or another doubt; inactive = no such curve, though single readings can be large; an effect the other way counts as inactive or inconclusive. Unless noted, % is scaled to controls: 0 for no effect and ±100 for the full control effect.

SMILES	DT40 TDP1 CPT	IL-1B inflam inh	HT1080 IDH1KD tx	HT1080-NT tox	DT40 TDP1 no CPT	uPA surface inh
Cc1ccc(-c2cc(C(=O)N/N=C/c3cccnc3)c3ccccc3n2)cc1C	8.2µM*	-18	?	?	8.2µM*	10µM*
CCNC(=O)C1CCCN(C(=O)c2cnc3ccccc3n2)CC1 (stereo not drawn)	12%	0	22%	16%	-7%	.
COc1ccc(N(CC(=O)N2CCc3ccccc3C2)S(=O)(=O)c2ccccc2)cc1	18µM*	?	3%	-4%	18µM*	8%
COc1ccnc(Oc2ccccc2)c1C(=O)N/C=N/OCc1ccc(F)cc1Cl	?	?	16µM*	?	?	5%
COc1ccccc1C(=O)Nc1ccc2c(c1)CN(C(=O)CSC)CC2	?	-1	10µM*	13µM*	?	-16%
O=C(C1=C[C@@H](c2ccc(C(F)(F)F)cc2)C[C@@H](OCc2ccc(CO)cc2)O1)N1CCN(Cc2ccccc2)CC1	?	-60*	-30%	-30%	?	?
Nc1ccnc2c1ncn2[C@@H]1O[C@H](CO)[C@@H](O)[C@H]1O	12µM*	.	.	.	4.6µM*	.
Cc1ccc2ccccc2[n+]1[O-]	-4%	.	.	.	-5%	.
COc1cc2c(cc1OC)CN(CC(=O)Nc1ccccc1C(=O)NCc1ccccc1)CC2	29µM*	4	-21%	-16%	15µM*	8%
O=S(=O)(Nc1ccc(N2CCCCC2)cc1)c1ccc(F)c(F)c1	?	-3	-28%	-26%	15µM*	0%
CC(C)(C)c1ccc(CC(=O)N2CCC2(C)C(=O)O)cc1 (stereo not drawn)	6%	2	4%	14%	-21%	.
CS(=O)(=O)N(CC(=O)N1CCCCCC1)c1cccc(F)c1	7%	4	1%	1%	7%	-2%
CN1C(=O)C(C)(C)c2cc(S(=O)(=O)N3CCC(C(=O)NCc4ccc(F)cc4)CC3)ccc21	7.3µM*	5	-1%	7%	?	5%
CC(=O)NC(CC(=O)N(C)Cc1cccc(Cl)c1Cl)c1ccccc1 (stereo not drawn)	?	6	-15%	17%	?	-6%
O=C(C1CCN(S(=O)(=O)Cc2ccccc2)CC1)N1CCN(c2cccc(Cl)c2)CC1	-16%	.	.	.	?	.
COc1cccc(-c2sc3ccc(OC)cc3c2-c2ccc(OCCN(C)C)cc2)c1	23µM*	-62*	?	?	16µM*	-17%
O=C(c1cc(-c2ccccc2)on1)N1CCOc2ccc(CN3CCN(c4ccccn4)CC3)cc2C1	8%[9.04 µM]	.	.	.	1%	.
CCN(CC)CCOc1ccc(Br)cc1	-9%	-19	4%	7%	-19%	5%
CN(C)c1ccc(/C=C/c2ccc3ccccc3[n+]2C)cc1	0.16µM*	-107*	1.3µM*	?	0.13µM*	-15%
CC(=O)c1c(C)[nH]c(C(=O)CN2C(=O)NC(C)(CCC(C)C)C2=O)c1C (stereo not drawn)	-29%	-7	3%	-4%	?	3%
CCOC(=O)N1CCC(NC(=O)CS(=O)(=O)Cc2nc(-c3cccc(Cl)c3)oc2C)CC1	-13%	7	5%	0%	-22%	-12%
O=P1(O)CC2=C(CC=CC2)C1	-9%	11	1%	-2%	-3%	.
CC(=O)c1ccc(Oc2cc(C)nc(NCc3ccccc3)n2)cc1	21µM*	21	5%	-2%	21µM*	5%
CCCCNC(=O)CSc1ccc(S(=O)(=O)N2CCOCC2)cn1	-6%	-12	4%	-10%	-22%	20%
COc1cccc(Cn2c(=O)sc3ccccc3c2=O)c1	6%	61	-10%	-16%	-16%	-4%
SMILES	DT40 TDP1 CPT	IL-1B inflam inh	HT1080 IDH1KD tx	HT1080-NT tox	DT40 TDP1 no CPT	uPA surface inh
COc1ccc(NC(=O)CSc2nc(=O)n(CCN(C)C)c3c2CCCC3)cc1	-25%	10	2%	4%	-14%	3%
Cc1c(C(=O)NCCSCc2ccccc2)cccc1[N+](=O)[O-]	-21%	-57*	-3%	0%	-11%	-4%
O=C(CSc1nnc(-c2ccccc2)n1-c1ccccc1)c1ccc[nH]1	?	0	6%	7%	?	3%
COc1ccc(C(=O)NCc2cccnc2)cc1OC	8%	-12	13%	6%	-1%	-23%
CC(CNC(=O)c1ccc2c(c1)nc1n2CCCCC1)c1ccccc1 (stereo not drawn)	23µM*	.	.	.	?	.
O=C(Nc1ccc(F)c(Cl)c1)C1Cc2c(-c3ccccc3Oc3ccccc3)ccnc2O1 (stereo not drawn)	?	?	0%	13µM*	?	.
O=S(=O)(Nc1ccon1)c1ccc(F)c(F)c1	-3%	47	7%	17%	15%	5%
Cc1ccccc1CN1CCN(C(=O)c2cccc3ccccc23)CC1	?	?	9%	7%	?	5%
Cc1noc(C)c1CN1C(=O)c2ccccc2C1=O	17%	-1	2%	9%	11%	1%
COc1ccc2c(=O)c3ccccc3oc2c1	?	-30	9%	-1%	?	?
CCc1cccc(NC(=O)c2cccc3c2C(=O)N(C2CCCCC2)C3)c1	?	-15	4%	7%	18µM*	3%
COc1cccc(NC(=O)N(C)C[C@H]2OCc3cn(nn3)CCCC(=O)N([C@@H](C)CO)C[C@@H]2C)c1	0%	0	3%	-3%	-5%	.
CCc1ccc(Nc2n[n+](-c3ccccc3)c(-c3c(Cl)cccc3Cl)s2)cc1	23µM*	-92*	?	21µM*	15µM*	13µM*
COc1ccc(-c2sc3ccccc3c2-c2ccc(O)cc2)cc1	-82%	0	?	?	?	-8%
N#Cc1c(N)n(Cc2ccccc2)c(=O)c2cc([N+](=O)[O-])ccc12	16µM*	-19	-9%	-2%	18µM*	0%
O=C(/C=C/c1ccc(S(=O)(=O)N2CCOCC2)cc1)NC(CO)C(O)c1ccc([N+](=O)[O-])cc1 (stereo not drawn)	-2%	-1	17%	2%	-15%	1%
COC(=O)c1c(-c2ccc(Cl)cc2)noc1N1CCN(c2cccc(C)c2C)CC1	16µM*	.	.	.	?	.
Cc1csc(NC(=O)CCc2c(C)nc3cc(-c4ccc(Cl)cc4)nn3c2C)n1	18µM*	38	10%	17%	13µM*	-12%
CCC(C)(C)C1CCc2nc3ccccc3c(C(=O)OC(C)C(=O)Nc3c(C)n(C)n(-c4ccccc4)c3=O)c2C1 (stereo not drawn)	23µM*	-22	-25%	-25%	?	-14%

Screening data deposited in PubChem BioAssay by National Center for Advancing Translational Sciences (NCATS).
